Measured values taken from PubChem BioAssay AID1159580 (chemical genetic matrix, 2015).
Hit rate of the full screen: of about 5,500 compounds, about 2,000 (36%) were called active. About 18% were inconclusive and are not listed. Rule as the data show it: active = normalized growth mostly below about 0.91 (no sharp cut-off); inconclusive = no clear call, values can overlap the other calls; inactive = mostly above about 0.92. The list shows a part of the results.

Experiment: chemical genetic growth profiling, strain panel (AID 1159580);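 also: tested at 20 µM; growth read once vehicle control cultures reached saturation at 30 °C; 1 = growth at the plate median or of vehicle wells; lower values mean less growth of the strain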
Settings: S. cerevisiae deletion strains, growth OD
[1] = locus YAL013W, strain DEP1, hits give low values
[2] = locus YAL040C, strain CLN3, hits give low values
[3] = locus YCL061C, strain MRC1 (second series), hits give low values
[4] = locus YDR150W, strain NUM1, hits give low values
[5] = locus YDR363W, strain ESC2, hits give low values
[6] = locus YER002W, strain NOP16, hits give low values
[7] = locus YGR078C, strain PAC10, hits give low values
[8] = locus YMR307W, strain GAS1, hits give low values
[9] = locus YNL175C, strain NOP13, hits give low values
[10] = locus YNL197C, strain WHI3, hits give low values
[11] = locus YNL224C, strain SQS1, hits give low values
[12] = locus YNL322C, strain KRE1, hits give low values
[13] = locus YOR083W, strain WHI5 (second series), hits give low values
[14] = locus YPL055C, strain LGE1, hits give low values
[15] = locus YPL241C, strain CIN2, hits give low values
[16] = locus YJR075W, strain HOC1, hits give low values
[17] = locus YMR263W, strain SAP30, hits give low values

Measured: normalized growth

OC[C@H]1O[C@@H](n2cnc3c(N[C@H]4CC5CCC4C5)ncnc32)[C@H](O)[C@@H]1O (stereo partly drawn)
inactive: [1] 1 | [2] 1.02 | [3] 1.01 | [4] 1.01 | [5] 1 | [6] 1.02 | [7] 1.03 | locus YGR229C, strain SMI1, hits give low values 0.938 | [8] 0.999 | locus YNL128W, strain TEP1, hits give low values 0.992 | [9] 1.01 | [10] 0.994 | [11] 0.974 | [12] 1.01 | [13] 1.04 | [14] 1.03 | [15] 1.01

CCCn1c(=O)c2[nH]c(C3CCCC3)nc2n(CCCOC(=O)c2ccc(S(=O)(=O)F)cc2)c1=O
inactive: [1] 0.992 | [2] 0.987 | [3] 1.01 | [5] 0.998 | [6] 1 | [7] 1.02 | [16] 0.994 | [17] 0.999 | [9] 1.01 | [10] 1 | [11] 1.01 | [13] 0.995 | [14] 1.01

CCOC(=O)C1C(c2cccnc2)C(C(=O)OCC)C(O)(C(F)(F)F)NC1(O)C(F)(F)F (stereo not drawn)
inactive: [1] 1 | locus YBR229C, strain ROT2, hits give low values 1 | locus YCL061C, strain MRC1, hits give low values 1.02 | locus YDL101C, strain DUN1, hits give low values 1 | [4] 0.985 | locus YEL061C, strain CIN8, hits give low values 0.985 | [7] 1.01 | locus YHR030C, strain SLT2, hits give low values 1.01 | locus YHR087W, strain rtc3, hits give low values 1.01 | locus YJR043C, strain POL32, hits give low values 0.996 | [16] 1.03 | locus YKL190W, strain CNB1, hits give low values 1.01 | locus YLR039C, strain RIC1, hits give low values 1.05 | locus YLR058C, strain SHM2 (second series), hits give low values 1.01 | locus YLR085C, strain ARP6, hits give low values 1.01 | locus YLR262C, strain YPT6, hits give low values 1.02 | locus YML094W, strain GIM5, hits give low values 0.965 | locus YMR219W, strain ESC1, hits give low values 1.01 | [17] 1.04 | [8] 0.995 | locus YNL153C, strain GIM3, hits give low values 1.01 | locus YNL298W, strain CLA4 (second series), hits give low values 1 | [12] 0.994 | locus YNR030W, strain Alg12, hits give low values 1 | locus YOL006C, strain TOP1, hits give low values 0.963 | [14] 1 | [15] 1.02 | locus YPR135W, strain CTF4, hits give low values 0.982
